Results filed as inconclusive are left out. Where a call stands in place of a potency, no number is given. Calls of active or inactive are those of the source. Calls come from the whole dose curve; as a rule, active = well fitted cell-killing curve with a large enough effect in the repeat runs; inconclusive = weak or mixed curves, or effect the other way; inactive = no such curve, though single readings can be large or run the other way.
Potency is the fitted concentration of half-maximal effect.

The assay is described as follows: qHTS assay to identify small molecule agonists of the estrogen receptor alpha (ER-alpha) signaling pathway in the presence of an antagonist - cell viability counter screen (AID 1259386).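 Note: cells exposed to compounds for 22 h at 37 °C before the viability read; nearly all actives have a fitted effect of over 30% in size.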 The settings on record: VM7Luc4E2 viability, CellTiter-Fluor fluorescence, 22 h; series mostly up to 92.4 µM. An excerpt:
National Center for Advancing Translational Sciences [NCATS]
NIH Chemical Genomics Center [NCGC]
U.S. Environmental Protection Agency [EPA]
National Institutes of Environmental Health Sciences [NIEHS]
National Toxicology Program [NTP]
U.S. Food and Drug Administration [FDA]
Estrogen receptor (ER), a member of nuclear hormone receptor plays an important role in development, metabolic homeostasis and reproduction. Two subtypes of ER, ER-alpha and ER-beta, have similar expression patterns with some uniqueness in both types. Endocrine disrupting chemicals (EDCs) and their interactions with steroid hormone receptors like ER causes disruption of normal endocrine function. Therefore, it is important to understand the effect of environmental chemicals in ER signaling pathway. For identifying ER agonists, VM7Luc4E2 cell line has been used in the current assay.
VM7Luc4E2 cell line (provided by Denison MS, University of California) endogenously expresses full-length ER-alpha and is stably transfected with a plasmid containing four estrogen responsive elements (ERE) upstream of a luciferase reporter gene. This current screening for measuring luciferase reporter gene activity using VM7Luc4E2 cells against Tox21 10K library collection is a confirmation study on agonist mode screening in presence of ER-antagonist (ICI-182,780) at 10.0nM final concentration. The cytotoxicity of the compounds was tested in parallel by measuring the cell viability using CellTiter-Fluor assay system (Promega, Madison, WI) in the same wells.
Tox21 Assay Protocol Summary:
VM7Luc4E2 cells were cultured in phenol red free assay medium containing 10% charcoal stripped FBS for 5 days prior to the assay. The cells were dispensed at 4,000 cells in 4uL of assay medium per well into white wall/solid-bottom 1536-well plates (Corning Life Sciences, Corning, NY) using a Multidrop Combi (Thermo Fisher Scientific Inc., Waltham, MA) dispenser. After the assay plates were incubated at 37C and 5% CO2 for 24hr, 1uL of 10.0nM (final concentration) ICI-182,780 or assay buffer was added using two separate tips of Flying Reagent Dispenser (FRD, Aurora Discovery, San Diego, CA). Then 23nL of compounds dissolved in DMSO at 15 concentrations and positive controls or DMSO only was transferred to the assay plates by a Pintool station (Wako, San Diego, CA). The assay plates were incubated at 37C and 5% CO2 for 22hr. After 21hr incubation at 37C, 1uL/well CellTiter-Fluor reagent (Promega Corporation, Madison, WI) was added to each well using FRD and after 1hr incubation at 37C and 5% CO2, the fluorescence signal was measured on ViewLux plate reader (PerkinElmer, Shelton, CT).
Turning to `O=C=Nc1ccc(Cl)c(Cl)c1`, the Potency result was “inactive”.

For `CC(=O)Nc1ccc(C)cc1C`, the Potency entry was “inactive”.

For `CC(O)c1ccccc1` (stereo not given), the Potency result was “inactive”.

Regarding `CCCCCCCC/C=C\CCCCCCCCCCCC(=O)O`, the Potency result is “inactive”.

As for `CCCCC(CC)CN` (stereo not given), the Potency result was “inactive”.

As to `C=COCC(C)C`, the Potency entry is “inactive”.

Turning to `Oc1cccc(Nc2ccccc2)c1`, the Potency result is “inactive”.

With `COC(=O)[C@H]1[C@H]2C[C@@H]3c4[nH]c5cc(OC)ccc5c4CCN3C[C@H]2C[C@@H](OC(=O)/C=C/c2ccc(O)c(OC)c2)[C@@H]1OC`, the Potency entry is “inactive”.

Regarding `OC1(c2ccccc2)CCNCC1`, the Potency result is “inactive”.

`O=C1CCCCCCCCCCOCCCCO1`: the Potency entry was “inactive”.

As for `C[C@]12CC[C@@H]3c4ccc(O)cc4CC[C@H]3[C@@H]1CC[C@@H]2OC(=O)CCC1CCCC1`, the Potency entry was “inactive”.

Take `CC(=O)N/N=C/c1ccc([N+](=O)[O-])o1`: the Potency result was “inactive”.

For `C[C@@H]1CN(CCCn2c3ccccc3c3ccccc32)C[C@H](C)N1`, the Potency result was “inactive”.

Take `CCCCOc1ccc(OCCCN2CCOCC2)cc1`: the Potency entry was “inactive”.

In the case of `Cc1cc(=O)c2c(O)c3c(O)cc(=O)c4c3c3c(cc(O)c1c23)C(C)(C)C=4O`, the activity change, negative = cytotoxicity is -17.3% [at 19 µM] (inactive).

`CCCCCCC(C)(C)C(=O)O`: the Potency entry is “inactive”.

In the case of `Nc1nnc(-c2ccc([N+](=O)[O-])o2)o1`, the Potency is 61.1 µM (active).

For the compound `CC1(CN2CCC(n3c(=O)[nH]c4ccccc43)CC2)OCc2ccccc2-n2cccc21` (stereo not given), the Potency result is “inactive”.

On to `c1ccc2sc(SN(C3CCCCC3)C3CCCCC3)nc2c1`, for which the Potency entry was “inactive”.

Consider `Nc1cccc2c1CN(C1CCC(=O)NC1=O)C2=O` (stereo not given), for which the Potency result is “inactive”.

Turning to `CCCCCCNC(=O)n1cc(F)c(=O)[nH]c1=O`, the Potency entry was “inactive”.

Turning to `CN(C)CCN1C(=O)c2ccccc2N(C)c2ccccc21`, the Potency result is “inactive”.

Consider `CCCCCCCCCCCCCCN(CCO)CCO`, for which the Potency entry is “inactive”.

Take `CCC1(CO)COCOC1`: the Potency result was “inactive”.

For `CCCCN1CCCC1C(=O)Nc1c(C)cc(C)cc1C` (stereo not given), the Potency entry was “inactive”.

On to `O=[N+]([O-])c1ccc(O/N=C/c2cc(Br)c(O)c(Br)c2)c([N+](=O)[O-])c1`, for which the Potency was 27.2 µM (active).

In the case of `OCCN1CCN(CCCN2c3ccccc3Sc3ccc(Cl)cc32)CC1`, the Potency entry is “inactive”.

With `CC(=O)Oc1ccc([N+](=O)[O-])cc1CCl`, the Potency is 48.6 µM (active).

In the case of `C[C@H]1C[C@H](O)c2ccsc2S1(=O)=O`, the Potency result was “inactive”.

On to `CCCCCCCC/C=C\CCCCCCCCO`, for which the Potency entry is “inactive”.

As to `CCCCCCCCC(CCCCCC)C(=O)O` (stereo not given), the Potency entry is “inactive”.

Consider `CC[C@]1(O)C[C@H]2CN(CCc3c([nH]c4ccccc34)[C@@](C(=O)OC)(c3cc4c(cc3OC)N(C=O)[C@H]3[C@@](O)(C(=O)OC)[C@H](OC(C)=O)[C@]5(CC)C=CCN6CC[C@]43[C@@H]65)C2)C1`, for which the Potency entry is “inactive”.

Turning to `CCN(CC)CCNC(=O)COc1ccc(OC)cc1`, the Potency result was “inactive”.

For `CC(C)(C)C(=O)C(=O)O`, the Potency entry is “inactive”.

Turning to `CCOC(=O)c1ccc(OCCN2C[C@H](O)[C@@H](O)[C@H](O)[C@H]2CO)cc1`, the Potency result was “inactive”.

For the compound `Cc1cccc(N(C)C(=S)Oc2ccc3c(c2)CCC3)c1`, the Potency entry was “inactive”.

For the compound `O=C=Nc1cccc(C(F)(F)F)c1`, the Potency entry is “inactive”.

Take `CCC(=O)OC`: the Potency result is “inactive”.

`CCCCCCCCCI`: the Potency result is “inactive”.

For the compound `CC(C)=CCC/C(C)=C/CC/C(C)=C/CCC(=O)OC/C=C(\C)CCC=C(C)C`, the Potency result is “inactive”.

For the origin of these results see PubChem BioAssay (Tox21).
